Shown are actives, neighbours in structure and some others; about 8% of the full set was active somewhere.
HT1080NT lethal: qHTS for induction of synthetic lethality in tumor cells producing 2HG: qHTS for the HT-1080-NT fibrosarcoma cell line. Potency, µM (top dose mostly 46.1 µM), for the others: top-dose activity, negative = less viability, hits mostly cytotoxic. HT-1080-NT fibrosarcoma viability, CellTiter-Glo ATP luminescence, 48 h. actives 1.6% (n = 360,000). AID 686970, 2013;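 note: NT is the 2HG producing partner of a matched IDH1 knockdown line; 0% = DMSO-treated cells and -100% = media-only wells without cells; nearly all actives have a fitted effect of over 55% in size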
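Luminescent CellTiter-Glo readout after 48 hours of compound exposure at 37 degrees C defined viability of HT-1080-NT cells. Activity was normalized to DMSO wells and cell-free media wells; concentration-response curves were fitted and assigned curve classes.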
HT1080 IDH1KD tx: qHTS for induction of synthetic lethality in tumor cells producing 2HG: qHTS for the HT-1080-IDH1KD cell line | HT-1080 IDH1 knockdown viability, ATP luminescence, 48 h | Potency, µM (doses to about 46.1 µM), for inactives: at the highest dose activity, negative = toxicity, most hits filed as cytotoxic | actives 2% (n = 360,000) | AID 686971, 2013;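 note: 0% = DMSO wells and -100% = cell-free medium wells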
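Cytotoxicity counter-line: IDH1KD HT-1080, 48 h, CellTiter-Glo. Curves classed by r2, magnitude and activity.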
SW480 rereplic: A quantitative high throughput screen for small molecules that induce DNA re-replication in SW480 colon adenocarcinoma cells; SW480 DNA re-replication, Hoechst DNA content imaging, 48 h; Potency, µM (series often up to 46.1 µM), inactives show at the top dose re-replication activation, hits mostly activators; actives 1.8% (n = 340,000); AID 624297, 2012; note: % of control where 0% means no effect; nearly all actives have a fitted effect of over 55% in size
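250 cells/well; 23 nL cpd via pin tool; 48 hr, 37 C, 5% CO2; Hoechst 40 min; imager read of total nuclear intensity, ex 405/em 500-530 nm.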
KB-V1 cytotox: qHTS assay for MDR1-selective chemotherapeutics: Primary screen using the drug-selected MDR subline cells KB-V1 | KB-V1 MDR cells viability, CellTiter-Glo, 72 h | Potency, µM (doses to about 46.1 µM), usual class: cytotoxic | actives 3.4% (n = 400,000) | AID 1347076, 2019; note: % is set by controls: 0 for no effect and ±100 for the full control effect; nearly all actives have a fitted effect of over 60% in size
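qHTS viability screen in drug-selected KB-V1 MDR cells: 72 h compound treatment at 37 degrees C, ATP luminescence end point.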
KB-3-1 cytotox: qHTS assay for MDR1-selective chemotherapeutics: Primary screen using the parental adenocarcinoma cell KB-3-1 | KB-3-1 viability, CellTiter-Glo ATP luminescence, 72 h | Potency, µM (titrated, usually from 46.1 µM), usual class: cytotoxic | actives 1.4% (n = 400,000) | AID 1347075, 2019; note: % is set by controls: 0 for no effect and ±100 for the full control effect; nearly all actives have a fitted effect of over 60% in size
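Parental KB-3-1 viability, qHTS format: 72 h compound exposure, 37 °C; CellTiter-Glo; media-only wells and DMSO plates as controls; concentration-effect fits on corrected data.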
MCF10A rereplic: A quantitative high throughput screen for small molecules that induce DNA re-replication in MCF 10a normal breast cells | MCF 10A DNA re-replication, Hoechst nuclear intensity, 48 h | Potency, µM (series often up to 46.1 µM), for inactives: top-dose activity, positive = re-replication, usual class: activators | actives 2.9% (n = 350,000); note: % of control where 0% means no effect; nearly all actives have a fitted effect of over 50% in size
The depositor's hits bear a star; i = inactive; ? = inconclusive; nt = not tested or not shown; [ ] = dose if it differs, or a comment. Calls come from the whole dose curve; as a rule, active = well fitted curve in the direction sought with a large enough effect; inconclusive = small, poorly fitted or top-dose-only effect, or another doubt; inactive = no such curve, though single readings can be large; an effect the other way counts as inactive or inconclusive. Potency is the fitted concentration of half-maximal effect.

SMILES	HT1080NT lethal	HT1080 IDH1KD tx	SW480 rereplic	KB-V1 cytotox	KB-3-1 cytotox	MCF10A rereplic
CCCCn1c(SCC(=O)Nc2nnc(CC)s2)nc2c1c(=O)n(C)c(=O)n2C	?	2.82µM*	14.1%	20.6µM*	i	1.2%
CCOc1ccc(OCC(=O)OCC(=O)Nc2ccccc2C#N)cc1	11.6%	10.6%	-5.1%	?	i	-0.6%
COc1ccc(/C=N/N(Cc2ccccc2)c2ccccc2)cc1O	14.6µM*	23.1µM*	2.1%	?	i	?
O=C(CN1c2cccc3cccc(c23)S1(=O)=O)Nc1ccc(S(=O)(=O)N2CCOCC2)cc1	-14.0%	-7.9%	?	?	i	?
COC(=O)CSC1=C(C#N)C(c2ccccc2)CC(=O)N1 (stereo unspecified)	?	-28.9%	?	18.4µM*	?	?
Cc1cnc(/C=C/c2ccc(N(C)C)cc2)cn1	nt	nt	nt	i	i	nt
CCOC(=O)c1ccc(NC(=O)c2ccc3c(c2)c(C)c(C)n3Cc2ccc(F)cc2)cc1	nt	nt	nt	i	i	nt
CCC(=O)OCC(=O)c1cc(C)n(-c2ccc(Br)cc2)c1C	-7.5%	-13.5%	0.4%	14.6µM*	?	-6.0%
COC(=O)c1[nH]c2c(c1C)C(=O)CCC2	20.2%	24.9%	7.9%	i	i	3.2%
CC(=O)Nc1cccc(-c2ccnc3c2CC(C)(C(=O)NCCN(C)C)O3)c1 (stereo unspecified)	27.0%	4.7%	nt	i	i	nt
Cc1oc(-c2ccccc2)cc1C(=O)NC(Cc1c[nH]c2ccccc12)C(=O)O (stereo unspecified)	-4.2%	2.6%	-6.6%	i	i	3.6%
CC1CCCN(C(=O)CCCn2c(=S)[nH]c3ccccc3c2=O)C1 (stereo unspecified)	1.7%	13.4%	-7.4%	8.2µM*	i	?
c1ccc(CCN2CCN(c3ncnc4c3cnn4-c3ccccc3)CC2)cc1	1.6%	-0.9%	-6.5%	i	?	?
C=CCN(CC=C)C(=O)Nc1cc(Cl)ccc1OC	15.2%	-14.4%	-2.1%	14.6µM*	i	-2.8%
Cc1ccc(N/C=C(\C2OC(=O)c3ccccc32)[N+](=O)[O-])c(C)c1 (stereo unspecified)	0.7%	0.0%	-1.7%	i	i	16.4%
O=C(CNS(=O)(=O)c1ccc(Br)s1)N1CCCC1	5.8%	8.1%	2.1%	i	i	6.3%
COC(=O)CNC(c1ccccc1)c1cc(Br)ccc1NC(=O)CCN1CCOCC1 (stereo unspecified)	-21.6%	?	?	?	i	18.4µM*
CC(=O)OCC1=C(C(=O)O)N2C(=O)[C@@H](NC(=O)Cc3ccccc3)[C@H]2SC1	-10.8%	7.3%	-5.5%	i	i	9.6%
CCCC(=O)N1CCC1(C)C(=O)NS(=O)(=O)c1ccc(F)cc1F (stereo unspecified)	-2.2%	-1.2%	nt	i	i	nt
COc1cc(Cl)c(C)cc1NC(=O)CSc1nnc(-c2ccccn2)n1Cc1ccco1	-1.1%	3.7%	-0.7%	2.31µM*	i	17.3%
CCOc1ccc(/C=C/C2=NNC(=O)CC2)cc1	1.3%	-1.6%	15.0%	1.84µM*	i	0.6%
Oc1c(CNc2ccccc2)cc(COCc2ccccc2)c2cccnc12	nt	nt	0.461µM*	i	i	7.7%
CCOC(=O)N1CCN(c2cc(C)c(C(C)=O)cc2F)CC1	3.2%	5.9%	1.9%	i	i	14.9%
NC(=O)c1ccc(NC(=O)CSc2nnc(C3CC3)n2C2CC2)cc1	7.0%	15.6%	-15.5%	i	i	-38.3%
CCOc1ccc(-c2cc(C(=O)NCCCn3ccnc3)c3ccccc3n2)cc1	-5.5%	-8.0%	-17.8%	i	i	0.581µM*
SMILES	HT1080NT lethal	HT1080 IDH1KD tx	SW480 rereplic	KB-V1 cytotox	KB-3-1 cytotox	MCF10A rereplic
CC(/C=C/c1ccccc1F)=N\NC(=O)c1cccc(F)c1	-19.3%	?	?	20.6µM*	?	?
COCCCn1c(=N)c(C(=O)NC2CCCCC2)cc2c(=O)n3ccccc3nc21	11.1%	10.6%	5.17µM*	i	i	3.26µM*
Cc1ccccc1NS(=O)(=O)c1cc(C(=O)Nc2cccc(N(C)S(C)(=O)=O)c2)ccc1C	?	?	7.9%	i	i	14.6µM*
O=C(NCCc1ccco1)C(=O)NCC1CCCN1S(=O)(=O)c1ccccc1 (stereo unspecified)	?	?	16.4µM*	?	?	?
O=c1[nH]ncc(N/N=C\c2cccnc2)c1Cl	-0.6%	2.4%	-13.1%	?	i	7.0%
O=C(NCCCN1CCOCC1)c1ccc(CSCc2cccc(Cl)c2)o1	-10.7%	-7.1%	-0.5%	i	i	?
N#Cc1ccccc1S(=O)(=O)N1CCN(C(=O)c2ccc(-n3cncn3)c([N+](=O)[O-])c2)CC1	13.1%	10.4%	-8.3%	i	i	12.2%
COC(=O)[C@H](CCSC)NC(=O)c1cccnc1SC	9.7%	4.0%	-1.8%	i	i	-3.1%
O=C(CSc1cn(Cc2ccccc2)c2ccccc12)N1CCOCC1	0.0%	0.7%	5.3%	i	i	-4.7%
CCCN(C(=O)c1cc2c(Cl)nc3ccccc3c2s1)c1cccc(C)c1	nt	nt	nt	i	i	nt
Nc1nc(Nc2ccc(Cl)cc2)nc(NCc2ccco2)c1[N+](=O)[O-]	?	18.4µM*	-122.3%	16.4µM*	i	?
Cc1cc2c(=O)oc(-c3ccc(Br)cc3)nc2s1	12.5%	17.4%	-42.8%	i	i	0.6%
CCn1c2ccccc2c2nnc(SCN3C(=O)c4ccccc4C3=O)nc21	1.2%	0.5%	-2.6%	8.2µM*	?	2.6%

Screening data: PubChem BioAssay, National Center for Advancing Translational Sciences (NCATS)
